High-throughput results deposited in PubChem BioAssay by National Center for Advancing Translational Sciences (NCATS).
Hits are enriched below; roughly 9.8% of the tested compounds scored in any of these assays.
HPGD inh = blocks human HPGD enzyme activity; P15428; purified HPGD, NADH fluorescence kinetic, PGE2 substrate; Potency, µM, actives largely listed as inhibitors; actives 4.3% (n = 150,000); AID 894
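NADH formation kinetics: reaction with 30 uM PGE2 and 1 mM NAD+ (final), 20 nM enzyme, Tris-HCl pH 8 with Tween 20, after 15 min compound preincubation at room temperature. Fluorescence change, last versus first of five reads.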
CBFb RUNX1 block = blocks binding between human CBF-beta and RUNX1; Q01196+Q13951; AlphaScreen CBFb-His/RUNX1-biotin binding, biochemical; Potency, µM (top dose mostly 59.8 µM), usual class: inhibitors; 230,000 tested, under 10 active; AID 1477; active means well fitted curve in the direction sought with a large enough effect; inconclusive means small, poorly fitted or top-dose-only effect, or another doubt; inactive means no such curve, though single readings can be large; an effect the other way counts as inactive or inconclusive
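CBF-beta (His) and RUNX1 (biotin), 30 nM each; 20 min preassociation; + compound, 15 min; + beads 50 ng each (Ni, streptavidin), 90 min; RT; AlphaScreen read.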
KDM4E inh = JMJD2E (human) inhibition; actives 1.6% (n = 230,000); JMJD2E catalytic domain, FDH-coupled NADH fluorescence (FDH is formaldehyde dehydrogenase); AID 2147; Potency, µM (series often up to 57.1 µM), hits mostly inhibitors; further: nearly all actives have a fitted effect of over 50% in size
Target sequence (B2RXH2 1-337 limits assumed): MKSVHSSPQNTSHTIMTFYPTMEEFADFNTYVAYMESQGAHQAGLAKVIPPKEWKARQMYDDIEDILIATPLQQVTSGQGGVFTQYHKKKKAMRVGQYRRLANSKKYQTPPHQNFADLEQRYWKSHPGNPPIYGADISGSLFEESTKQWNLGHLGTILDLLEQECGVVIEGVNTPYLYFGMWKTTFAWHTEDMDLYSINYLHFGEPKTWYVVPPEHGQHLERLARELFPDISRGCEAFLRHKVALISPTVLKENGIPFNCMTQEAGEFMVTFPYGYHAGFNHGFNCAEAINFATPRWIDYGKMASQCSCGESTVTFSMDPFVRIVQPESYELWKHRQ
HTT aggregate = mutant huntingtin aggregation inhibition | PC12 HttQ103-GFP aggregates, Acumen cytometry, 40 h | Potency, µM (top dose mostly 46.1 µM), usual class: inhibitors | actives 1.1% (n = 220,000) | AID 1688; active means well fitted curve in the direction sought with a large enough effect; inconclusive means small, poorly fitted or top-dose-only effect, or another doubt; inactive means no such curve, though single readings can be large; an effect the other way counts as inactive or inconclusive; further: nearly all actives have a fitted effect of over 60% in size
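Huntingtin Q103 exon 1–GFP aggregates in induced PC12 cells (100 nM tebufenozide) were quantified by cytometry from lysates, with compounds dosed in titration.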
HTT ATP protect = cytoprotection in Huntington HTT-Q103 PC12 cell model. actives 0.14% (n = 230,000). Potency, µM (titrated, usually from 56.4 µM), hits mostly activators. AID 1471. PC12 HTT-Q103 induced, cytoprotection, ATP luminescence, 40 h; active means well fitted curve in the direction sought with a large enough effect; inconclusive means small, poorly fitted or top-dose-only effect, or another doubt; inactive means no such curve, though single readings can be large; an effect the other way counts as inactive or inconclusive; further: nearly all actives have a fitted effect of over 45% in size
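Rat PC12, Q103 Htt exon1-GFP fusion, ecdysone promoter; tebufenozide inducer 100 nM final; compound titration; qHTS, 1500 cells/well; ATPlite luminescent read.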
ALDH1A1 inh = blocks purified human ALDH1A1 activity; P00352; Purified ALDH1A1, NADH fluorescence, propionaldehyde substrate; Potency, µM (highest dose often 75.3 µM), most hits filed as inhibitors; actives 7.3% (n = 220,000); AID 1030
Large screens that a line does not name were inactive. Unless noted, the call rests on the fitted dose curve; in most records, active means well fitted inhibition curve with a large enough effect (not every such curve was filed as active); inconclusive means small, poorly fitted or top-dose-only effect, or another doubt; inactive means no such curve, though single readings can be large or run the other way.

Cc1ccc(/C=N/n2c(C3CCCCC3)n[nH]c2=S)o1	HPGD inh 28µM, ALDH1A1 inh inconclusive
COC(=O)C/C=C\[C@@H](C)[C@@H](/C=N\O[C@@H]1O[C@H](COC(C)=O)[C@H](OC(C)=O)[C@H](OC(C)=O)[C@H]1OC(C)=O)OC	HTT ATP protect inconclusive (no result: HPGD inh, KDM4E inh, HTT aggregate)
CCOc1ccc(N2C(=O)CC(N(Cc3ccco3)C(C)=O)C2=O)cc1 (stereo unspecified)	ALDH1A1 inh 20µM (no result: HPGD inh)
CCOC(=O)C1CCCCN1Cc1cc(OC)ccc1OC (stereo unspecified)	KDM4E inh inconclusive, ALDH1A1 inh 16µM
O=[N+]([O-])c1cc(/C=N/N/C(=N/c2ccccn2)c2ccccn2)ccc1O	KDM4E inh 18µM, HTT aggregate inconclusive (no result: HPGD inh)
Cc1ccsc1C(=O)NNC(=O)C1CC=CCC1C(=O)O (stereo unspecified)	none (no result: HTT ATP protect)
O=C(N/N=C1/C(=O)c2cccc3cccc1c23)c1ccc(Cl)cc1	HPGD inh 28µM, HTT aggregate inconclusive, ALDH1A1 inh inconclusive
O=C(CNC(=O)c1ccccc1O)N/N=C/c1cc(Br)ccc1OC(=O)/C=C/c1ccco1	KDM4E inh inconclusive, HTT aggregate 2.5µM, ALDH1A1 inh inconclusive (no result: HPGD inh)
CCc1cc(C(=O)O)c(NC(=O)c2cc(OC)c(OC)c(OC)c2)s1	ALDH1A1 inh inconclusive (no result: HPGD inh)
O=C(Nc1ccc(C(=O)O)cc1)Nc1cccc([N+](=O)[O-])c1	none (no result: HTT ATP protect)
CCCCC[C@H](O)/C=C/[C@H]1OC(O)C[C@H](O)[C@@H]1C/C=C\CCCC(=O)O (stereo partly specified)	none (no result: HTT aggregate)
Cn1c(=O)c(-c2ccc(F)cc2)nc2cnc(N3CCOCC3)nc21	ALDH1A1 inh inconclusive (no result: HPGD inh, CBFb RUNX1 block, KDM4E inh, HTT aggregate)
CCN1CCCC1Cn1cnc2c([nH]c3ccc(OC)cc32)c1=O (stereo unspecified)	KDM4E inh inconclusive (no result: HPGD inh, HTT ATP protect, ALDH1A1 inh)
NC(=O)c1nn(-c2ccccc2)nc1NC(=O)CN1CCOCC1	KDM4E inh inconclusive, HTT aggregate inconclusive (no result: HPGD inh, ALDH1A1 inh)
c1ccc(CSc2ncnc3c2cnn3-c2ccccc2)cc1	HPGD inh 25µM, KDM4E inh inconclusive, ALDH1A1 inh inconclusive
O=C(NCCc1cccs1)C1CC(c2ccccc2[N+](=O)[O-])=NO1 (stereo unspecified)	none
COCCn1c(SCC(=O)c2ccc3c(c2)OCCO3)nnc1C(C)C	KDM4E inh inconclusive, ALDH1A1 inh 10µM
O=C(CN1CCN(C/C=C/c2ccccc2)CC1)Nc1cc([N+](=O)[O-])ccc1Cl	ALDH1A1 inh 10µM (no result: HTT ATP protect)
O=C(CSc1nc2[nH]ncc2c(=O)[nH]1)c1ccccc1	none (no result: HPGD inh)
CCn1c(SCC(=O)NCCc2ccccc2)nnc1-c1cccs1	HPGD inh 28µM
CCCc1c(C(=O)Nc2ccc(C(F)(F)F)cc2)cnn1-c1ccccc1	none (no result: HPGD inh, ALDH1A1 inh)
CC(O)c1nc2ccccc2n1CCCCOc1ccccc1 (stereo unspecified)	none (no result: HPGD inh)
O=S(=O)(NC1c2cccc3cccc(c23)C1Sc1ncccn1)c1ccc(Cl)cc1 (stereo unspecified)	HTT aggregate inconclusive, ALDH1A1 inh inconclusive
COc1ccc(CCNC(=O)c2cccs2)cc1OC	none (no result: HPGD inh)
O=C(O)c1ccc(C[n+]2c(-c3ccccc3)csc2Nc2ccccc2)cc1	HPGD inh 16µM
CC(=C1C(=O)c2ccccc2C1=O)N1CCN(C/C=C/c2ccccc2)CC1	ALDH1A1 inh 8.9µM
COc1ccc(C/C(C)=N/NS(=O)(=O)c2ccc(Br)cc2)cc1	KDM4E inh inconclusive, ALDH1A1 inh 2.8µM (no result: HPGD inh)
O=C1c2c(O)ccc([N+](=O)[O-])c2C(=O)c2c([N+](=O)[O-])ccc(O)c21	HPGD inh inconclusive (no result: CBFb RUNX1 block, KDM4E inh, HTT aggregate)
O=C(CSc1nnnn1Cc1ccccc1)NCC(=O)c1ccccc1	ALDH1A1 inh 8.9µM
Cc1ccc(OCc2nnc(NC(=O)c3ccco3)s2)cc1	none
COc1cc(CNC(=O)c2nc(Cn3nc(C)c(Br)c3C)no2)cc(OC)c1	none (no result: HPGD inh)
O=[N+]([O-])c1ccc(Cl)cc1Cl	none (no result: KDM4E inh, HTT aggregate)
CC1=NN(Cc2ccccc2)C(=O)/C1=C\c1ccc(N(C)C)cc1	CBFb RUNX1 block inconclusive, ALDH1A1 inh 14µM
CCOC(=O)C1=C(C)NC(=O)C1CC(=O)Nc1ccccc1 (stereo unspecified)	HPGD inh 35µM
